Experimental findings from the supplement of paper PMC12645437, “Orthogonal IMiD-Degron Pairs Induce Selective Protein Degradation in Cells” (ACS Chemical Biology, 2025) are described below.

In all, about 8,300 sequences were measured (“log2 fold change of degron read counts, EGFP-low vs EGFP+ sorted cells (limma voom), compound-induced degradation”: median about -1.1, highest 2% from about 3.2 on). Many of the other results were omitted from the sample, so the highest values are more common in it than they were.

This assay concerns the target T1, CRBN, Q96SW2.
T1 chain: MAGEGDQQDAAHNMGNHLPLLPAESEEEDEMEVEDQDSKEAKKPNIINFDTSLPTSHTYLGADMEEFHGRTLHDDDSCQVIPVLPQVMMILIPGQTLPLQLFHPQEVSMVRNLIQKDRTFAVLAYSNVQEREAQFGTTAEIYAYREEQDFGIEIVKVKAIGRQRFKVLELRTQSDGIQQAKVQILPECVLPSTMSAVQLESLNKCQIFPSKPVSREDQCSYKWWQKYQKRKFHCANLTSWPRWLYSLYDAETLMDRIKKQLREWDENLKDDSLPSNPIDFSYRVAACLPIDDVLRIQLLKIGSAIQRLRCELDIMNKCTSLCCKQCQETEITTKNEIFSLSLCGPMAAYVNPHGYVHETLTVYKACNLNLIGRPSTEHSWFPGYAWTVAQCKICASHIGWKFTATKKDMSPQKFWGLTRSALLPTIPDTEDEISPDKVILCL
Description: log2 fold change of degron read counts, EGFP-low vs EGFP+ sorted cells (limma voom), compound-induced degradation; higher = more compound-induced degradation of the degron-EGFP fusion; degrons are variants of IKZF1/3 zinc finger 2; compound dose not given here. The following applies: Jurkat, 18 h.

Setting [1] is: compound: compound 19 (5-tert-butyl-thalidomide).
Setting [2] is: compound: compound 22 (5-morpholino-thalidomide).
Setting [3] is: compound: compound 33 (diphenyl IMiD analogue).
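Also: pooled lentiviral library of zinc finger degron-EGFP fusions in mCherry-positive Jurkat cells, FACS-sorted after compound exposure, with degron abundance counted by next-generation sequencing.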

Take FFCEICGHIFTQKGNLLRHIKL [46F_47F_49E_50I_52G_53H_54I_55F_67L_, Q9UKT9]: the “log2 fold change of degron read counts” value reads like this: under setting [1], -0.448; under setting [2], -0.503; under setting [3], -0.957; (compound: thalidomide) -1.04.
On to LHCEICGFSCTQKGNLLRHIKL [46L_47H_49E_50I_52G_53F_54S_55C_67L_, Q9UKT9], for which the “log2 fold change of degron read counts” value under setting [1] turned out to be 3.19, the “log2 fold change of degron read counts” value under setting [2] was found to be 3.16, the “log2 fold change of degron read counts” value under setting [3] was 2.27 and the “log2 fold change of degron read counts” value (compound: thalidomide) came out at 2.44.
Consider LQCEICGFSCTQKGNLLRHIKL [46L_47Q_49E_50I_52G_53F_54S_55C_67L_, Q9UKT9], for which the “log2 fold change of degron read counts” value is, setting by setting: under setting [1], 2.41; under setting [2], 1.96; under setting [3], 1.77; (compound: thalidomide) 3.58.
The matching figures for LWCEICGFSCTQKGNLLRHIKL [46L_47W_49E_50I_52G_53F_54S_55C_67L_, Q9UKT9]: 3.66, 3.79, 3.08 and 1.89.
For LLCEICGFSCTQKGNLLRHIKL [46L_47L_49E_50I_52G_53F_54S_55C_67L_, Q9UKT9], in that order: 1.68, -0.0296, 1.49 and 2.43.
The matching figures for LVCEICGFSCTQKGNLLRHIKL [46L_47V_49E_50I_52G_53F_54S_55C_67L_, Q9UKT9]: 2.39, 3.11, 2.52 and 3.33.
Turning to LACEICGFSCTQKGNLLRHIKL [46L_47A_49E_50I_52G_53F_54S_55C_67L_, Q9UKT9], the “log2 fold change of degron read counts” value runs as follows: under setting [1], 3.41; under setting [2], 2.96; under setting [3], 0.73; (compound: thalidomide) 1.55.
As to LRCEICGFSCTQKGNLLRHIKL [46L_47R_49E_50I_52G_53F_54S_55C_67L_, Q9UKT9], the “log2 fold change of degron read counts” value runs as follows: under setting [1], 2.23; under setting [2], 1.56; under setting [3], 2.62; (compound: thalidomide) 2.99.
LECEICGFSCTQKGNLLRHIKL [46L_47E_49E_50I_52G_53F_54S_55C_67L_, Q9UKT9]: the “log2 fold change of degron read counts” value runs as follows: under setting [1], 0.457; under setting [2], -1.92; under setting [3], 1.25; (compound: thalidomide) 2.46.
The matching figures for LNCEICGFSCTQKGNLLRHIKL [46L_47N_49E_50I_52G_53F_54S_55C_67L_, Q9UKT9]: 1.58, -0.0234, -0.0305 and 0.742.
For LDCEICGFSCTQKGNLLRHIKL [46L_47D_49E_50I_52G_53F_54S_55C_67L_, Q9UKT9], in that order: 0.356, -1.04, -1.04 and -0.00753.
With LGCEICGFSCTQKGNLLRHIKL [46L_47G_49E_50I_52G_53F_54S_55C_67L_, Q9UKT9], the “log2 fold change of degron read counts” value is 1.24 under setting [1], 0.532 under setting [2], -0.284 under setting [3] and -0.251 (compound: thalidomide).
As to LSCEICGFSCTQKGNLLRHIKL [46L_47S_49E_50I_52G_53F_54S_55C_67L_, Q9UKT9], the “log2 fold change of degron read counts” value under setting [1] amounted to 2.75, the “log2 fold change of degron read counts” value under setting [2] was 2.53, the “log2 fold change of degron read counts” value under setting [3] came to 1.7 and the “log2 fold change of degron read counts” value (compound: thalidomide) amounted to 1.8.
The matching figures for FLCDICGACFTQKGNLLRHIKL [46F_47L_49D_50I_52G_53A_54C_55F_67L_, Q9UKT9]: -0.48, -1.68, 0.21 and -0.568.
For FTCNQCGRMFTQKGNLLRHIKL [46F_47T_49N_50Q_52G_53R_54M_55F_67L_, Q9UKT9], in that order: -2.42, -2.23, -3.36 and -2.15.
As for FKCPVCGANFTQKGNLLRHIKL [46F_47K_49P_50V_52G_53A_54N_55F_67L_, Q9UKT9], the “log2 fold change of degron read counts” value reads like this: under setting [1], -1.23; under setting [2], -1.7; under setting [3], -1.75; (compound: thalidomide) -0.842.
On to FFCNVCGASFTQKGNLLRHIKL [46F_47F_49N_50V_52G_53A_54S_55F_67L_, Q9UKT9], for which the “log2 fold change of degron read counts” value is 0.714 under setting [1], 1.8 under setting [2], 0.537 under setting [3] and -0.573 (compound: thalidomide).
FWCNVCGATFTQKGNLLRHIKL [46F_47W_49N_50V_52G_53A_54T_55F_67L_, Q9UKT9]: the “log2 fold change of degron read counts” value was -0.873 under setting [1], 1.95 under setting [2], 0.03 under setting [3] and -1.73 (compound: thalidomide).
The matching figures for FVCEICGHWFTQKGNLLRHIKL [46F_47V_49E_50I_52G_53H_54W_55F_67L_, Q9UKT9]: -4.05, -5.4, -3.27 and -3.37.
For FCCNVCGAIFTQKGNLLRHIKL [46F_47C_49N_50V_52G_53A_54I_55F_67L_, Q9UKT9], in that order: -0.872, -0.605, 1.29 and -0.21.
For FRCDVCGAKFTQKGNLLRHIKL [46F_47R_49D_50V_52G_53A_54K_55F_67L_, Q9UKT9], in that order: -1.66, -1.94, -0.967 and -0.732.
As for FFCEICGHQFTQKGNLLRHIKL [46F_47F_49E_50I_52G_53H_54Q_55F_67L_, Q9UKT9], the “log2 fold change of degron read counts” value by setting is: under setting [1], -2.47; under setting [2], -1.41; under setting [3], -2.03; (compound: thalidomide) -3.11.
For FCCPVCGAYFTQKGNLLRHIKL [46F_47C_49P_50V_52G_53A_54Y_55F_67L_, Q9UKT9], the “log2 fold change of degron read counts” value reads like this: under setting [1], 0.773; under setting [2], 0.428; under setting [3], 1.38; (compound: thalidomide) 0.899.
For LMCEICGFSCTQKGNLLRHIKL [46L_47M_49E_50I_52G_53F_54S_55C_67L_, Q9UKT9], in that order: 1.25, 2.14, 2.59 and 2.36.
For the sequence LICEICGFSCTQKGNLLRHIKL [46L_47I_49E_50I_52G_53F_54S_55C_67L_, Q9UKT9], the “log2 fold change of degron read counts” value was 1.33 under setting [1], 3.02 under setting [2], 2.39 under setting [3] and 3.24 (compound: thalidomide).
The matching figures for LFCEICGFSCTQKGNLLRHIKL [46L_47F_49E_50I_52G_53F_54S_55C_67L_, Q9UKT9]: 3.66, 3.51, 2.53 and 2.79.
For LCCEICGFSCTQKGNLLRHIKL [46L_47C_49E_50I_52G_53F_54S_55C_67L_, Q9UKT9], the “log2 fold change of degron read counts” value under setting [1] turned out to be 2.55, the “log2 fold change of degron read counts” value under setting [2] was found to be 2.37, the “log2 fold change of degron read counts” value under setting [3] came out at 1.93 and the “log2 fold change of degron read counts” value (compound: thalidomide) turned out to be 2.56.
The matching figures for LKCEICGFSCTQKGNLLRHIKL [46L_47K_49E_50I_52G_53F_54S_55C_67L_, Q9UKT9]: 1.07, -1.26, -1.41 and 0.762.
The matching figures for LYCEICGFSCTQKGNLLRHIKL [46L_47Y_49E_50I_52G_53F_54S_55C_67L_, Q9UKT9]: 3.63, 3.7, 3.1 and 2.45.
For LTCEICGFSCTQKGNLLRHIKL [46L_47T_49E_50I_52G_53F_54S_55C_67L_, Q9UKT9], in that order: 2.45, 3.22, 2.39 and 3.2.
